About 8,800 targets were measured; listed, in parts, are those with a hit and a random draw of the rest. About 0.5% of all pairs of compound and target were hits.

Sequence of UniProt Q16539 (Q16539 whole entry, looked up): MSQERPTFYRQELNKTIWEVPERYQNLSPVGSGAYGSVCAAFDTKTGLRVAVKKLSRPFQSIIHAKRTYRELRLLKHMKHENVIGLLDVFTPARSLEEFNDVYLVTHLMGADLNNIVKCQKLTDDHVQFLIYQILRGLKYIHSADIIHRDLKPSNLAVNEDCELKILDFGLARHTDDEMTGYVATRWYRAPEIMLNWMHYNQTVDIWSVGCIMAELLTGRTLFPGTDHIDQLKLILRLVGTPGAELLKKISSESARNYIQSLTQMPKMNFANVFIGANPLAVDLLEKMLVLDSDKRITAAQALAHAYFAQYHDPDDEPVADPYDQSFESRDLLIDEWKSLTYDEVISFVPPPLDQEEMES
Sequence of UniProt Q9Y2E5 (Q9Y2E5 whole entry, looked up): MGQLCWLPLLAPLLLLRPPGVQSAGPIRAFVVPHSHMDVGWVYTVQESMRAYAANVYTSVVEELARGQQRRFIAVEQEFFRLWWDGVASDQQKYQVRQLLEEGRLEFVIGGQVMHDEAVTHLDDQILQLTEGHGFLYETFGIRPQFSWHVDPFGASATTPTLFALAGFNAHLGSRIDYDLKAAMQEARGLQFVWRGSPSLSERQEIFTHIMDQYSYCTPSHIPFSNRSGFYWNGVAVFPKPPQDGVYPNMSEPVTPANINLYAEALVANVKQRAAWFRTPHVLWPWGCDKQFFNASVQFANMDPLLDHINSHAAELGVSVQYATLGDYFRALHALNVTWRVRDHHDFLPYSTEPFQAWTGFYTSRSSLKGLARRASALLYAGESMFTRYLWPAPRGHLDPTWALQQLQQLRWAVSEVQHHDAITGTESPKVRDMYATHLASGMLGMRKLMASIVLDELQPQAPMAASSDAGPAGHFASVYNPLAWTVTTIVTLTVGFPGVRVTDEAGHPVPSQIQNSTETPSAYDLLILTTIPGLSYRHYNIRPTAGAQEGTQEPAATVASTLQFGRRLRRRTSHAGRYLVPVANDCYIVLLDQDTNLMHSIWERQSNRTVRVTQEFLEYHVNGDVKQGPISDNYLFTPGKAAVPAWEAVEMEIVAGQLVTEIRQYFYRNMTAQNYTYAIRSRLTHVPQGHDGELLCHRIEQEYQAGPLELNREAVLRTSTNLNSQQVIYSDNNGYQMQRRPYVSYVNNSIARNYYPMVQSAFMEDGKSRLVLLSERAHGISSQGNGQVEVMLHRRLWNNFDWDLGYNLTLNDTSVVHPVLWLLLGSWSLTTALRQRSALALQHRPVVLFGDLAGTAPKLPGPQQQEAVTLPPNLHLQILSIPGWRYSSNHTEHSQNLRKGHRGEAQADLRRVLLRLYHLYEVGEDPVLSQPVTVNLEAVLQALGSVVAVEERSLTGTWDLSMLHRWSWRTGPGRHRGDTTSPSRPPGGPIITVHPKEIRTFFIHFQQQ
Sequence of UniProt O00522 (O00522 whole entry, looked up): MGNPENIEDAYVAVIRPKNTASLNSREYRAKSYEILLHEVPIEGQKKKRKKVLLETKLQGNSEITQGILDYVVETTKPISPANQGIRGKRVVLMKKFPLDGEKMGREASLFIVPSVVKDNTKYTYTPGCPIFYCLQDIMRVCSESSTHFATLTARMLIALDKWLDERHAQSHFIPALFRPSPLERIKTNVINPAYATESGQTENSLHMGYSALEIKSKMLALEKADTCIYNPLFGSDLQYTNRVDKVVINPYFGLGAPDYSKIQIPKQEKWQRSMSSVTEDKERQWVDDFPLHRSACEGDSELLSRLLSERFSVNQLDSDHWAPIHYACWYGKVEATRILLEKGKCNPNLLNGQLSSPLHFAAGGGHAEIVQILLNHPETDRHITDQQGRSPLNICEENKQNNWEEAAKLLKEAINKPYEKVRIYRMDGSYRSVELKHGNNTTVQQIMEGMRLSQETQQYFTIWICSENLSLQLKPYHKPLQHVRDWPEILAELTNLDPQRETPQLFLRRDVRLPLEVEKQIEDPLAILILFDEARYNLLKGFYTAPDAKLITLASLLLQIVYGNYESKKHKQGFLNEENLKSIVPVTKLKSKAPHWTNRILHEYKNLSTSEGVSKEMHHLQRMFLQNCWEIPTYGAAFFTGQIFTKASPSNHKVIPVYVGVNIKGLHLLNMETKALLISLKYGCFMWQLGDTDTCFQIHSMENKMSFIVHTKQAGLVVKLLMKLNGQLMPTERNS
Sequence of UniProt Q12851 (Q12851 whole entry, looked up): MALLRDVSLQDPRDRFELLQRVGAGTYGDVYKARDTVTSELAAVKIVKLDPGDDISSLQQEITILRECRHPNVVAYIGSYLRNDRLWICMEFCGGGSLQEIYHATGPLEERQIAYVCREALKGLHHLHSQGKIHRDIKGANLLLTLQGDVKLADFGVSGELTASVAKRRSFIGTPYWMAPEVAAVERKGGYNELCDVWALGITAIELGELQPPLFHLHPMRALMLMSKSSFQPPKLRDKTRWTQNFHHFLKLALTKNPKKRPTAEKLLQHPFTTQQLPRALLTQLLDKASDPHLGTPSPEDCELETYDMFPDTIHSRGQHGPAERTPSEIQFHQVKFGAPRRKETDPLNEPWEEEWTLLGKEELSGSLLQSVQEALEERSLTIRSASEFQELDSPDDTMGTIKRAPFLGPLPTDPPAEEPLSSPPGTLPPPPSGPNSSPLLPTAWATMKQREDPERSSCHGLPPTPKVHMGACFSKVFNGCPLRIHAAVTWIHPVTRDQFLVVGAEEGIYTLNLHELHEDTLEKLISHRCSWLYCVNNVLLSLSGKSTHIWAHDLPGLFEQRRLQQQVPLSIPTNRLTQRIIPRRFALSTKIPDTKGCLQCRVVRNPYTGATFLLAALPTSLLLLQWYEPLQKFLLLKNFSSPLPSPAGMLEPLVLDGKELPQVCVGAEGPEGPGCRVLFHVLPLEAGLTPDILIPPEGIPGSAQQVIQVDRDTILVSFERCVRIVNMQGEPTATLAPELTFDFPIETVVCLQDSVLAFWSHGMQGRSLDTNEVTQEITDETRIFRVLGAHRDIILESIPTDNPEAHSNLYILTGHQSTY
Sequence of UniProt A9UHW6 (A9UHW6 whole entry, looked up): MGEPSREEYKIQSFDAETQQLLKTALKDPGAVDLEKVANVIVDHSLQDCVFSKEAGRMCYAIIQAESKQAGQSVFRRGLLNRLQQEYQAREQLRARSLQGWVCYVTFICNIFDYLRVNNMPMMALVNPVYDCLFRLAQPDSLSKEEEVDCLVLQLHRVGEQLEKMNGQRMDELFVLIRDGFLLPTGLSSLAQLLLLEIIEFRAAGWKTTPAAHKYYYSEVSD
Sequence of UniProt Q71SY5 (Q71SY5 whole entry, looked up): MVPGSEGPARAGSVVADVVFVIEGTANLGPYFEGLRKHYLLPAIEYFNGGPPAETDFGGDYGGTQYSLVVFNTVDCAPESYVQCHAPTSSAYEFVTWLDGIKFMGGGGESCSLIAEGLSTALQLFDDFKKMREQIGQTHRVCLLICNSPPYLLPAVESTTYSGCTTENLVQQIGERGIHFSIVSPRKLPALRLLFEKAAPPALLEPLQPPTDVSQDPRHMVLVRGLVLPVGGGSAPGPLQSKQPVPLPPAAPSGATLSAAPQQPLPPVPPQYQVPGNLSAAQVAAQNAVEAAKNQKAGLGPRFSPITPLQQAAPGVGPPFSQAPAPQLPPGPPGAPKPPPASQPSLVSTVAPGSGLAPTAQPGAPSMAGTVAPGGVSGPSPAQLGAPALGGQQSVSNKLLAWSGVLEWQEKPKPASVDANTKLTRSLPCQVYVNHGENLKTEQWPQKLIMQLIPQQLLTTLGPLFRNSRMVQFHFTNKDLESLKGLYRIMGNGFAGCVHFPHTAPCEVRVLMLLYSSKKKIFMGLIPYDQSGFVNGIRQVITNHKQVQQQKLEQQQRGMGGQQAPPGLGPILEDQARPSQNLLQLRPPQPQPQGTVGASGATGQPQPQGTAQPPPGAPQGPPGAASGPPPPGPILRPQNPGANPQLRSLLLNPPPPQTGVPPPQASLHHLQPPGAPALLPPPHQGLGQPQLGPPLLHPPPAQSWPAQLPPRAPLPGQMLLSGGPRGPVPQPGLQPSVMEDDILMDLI
Sequence of UniProt P11279 (P11279 whole entry, looked up): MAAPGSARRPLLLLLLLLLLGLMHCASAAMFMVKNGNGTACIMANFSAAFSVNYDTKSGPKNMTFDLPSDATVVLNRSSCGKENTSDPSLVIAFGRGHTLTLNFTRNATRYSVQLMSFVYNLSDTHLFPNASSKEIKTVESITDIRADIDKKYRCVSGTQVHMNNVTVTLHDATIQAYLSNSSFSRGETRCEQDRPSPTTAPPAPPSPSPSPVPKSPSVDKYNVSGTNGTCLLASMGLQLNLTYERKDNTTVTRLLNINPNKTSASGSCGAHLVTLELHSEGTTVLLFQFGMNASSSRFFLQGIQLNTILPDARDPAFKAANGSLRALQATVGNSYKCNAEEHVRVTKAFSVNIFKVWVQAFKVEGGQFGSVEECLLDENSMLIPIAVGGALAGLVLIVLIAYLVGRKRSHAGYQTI
Sequence of UniProt Q8N5J2 (Q8N5J2 whole entry, looked up): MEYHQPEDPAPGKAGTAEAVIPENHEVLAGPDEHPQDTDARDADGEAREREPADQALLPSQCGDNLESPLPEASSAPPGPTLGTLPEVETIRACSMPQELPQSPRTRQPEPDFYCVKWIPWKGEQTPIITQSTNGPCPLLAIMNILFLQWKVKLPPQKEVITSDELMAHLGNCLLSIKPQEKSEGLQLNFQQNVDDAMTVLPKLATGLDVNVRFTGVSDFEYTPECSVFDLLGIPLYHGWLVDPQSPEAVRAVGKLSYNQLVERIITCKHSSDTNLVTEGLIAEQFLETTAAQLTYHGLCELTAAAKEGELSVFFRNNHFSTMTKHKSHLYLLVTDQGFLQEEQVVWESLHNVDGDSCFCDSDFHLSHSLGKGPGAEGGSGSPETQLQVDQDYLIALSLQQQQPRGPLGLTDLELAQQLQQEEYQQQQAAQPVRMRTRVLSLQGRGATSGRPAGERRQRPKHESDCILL
Sequence of UniProt Q9BTT4 (Q9BTT4 whole entry, looked up): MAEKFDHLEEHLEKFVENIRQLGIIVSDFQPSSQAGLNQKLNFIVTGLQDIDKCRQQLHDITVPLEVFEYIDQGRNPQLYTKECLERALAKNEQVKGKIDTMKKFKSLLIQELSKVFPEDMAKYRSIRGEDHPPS

Compound in the assay: CCN(CCCOc1ccc2c(Nc3cc(CC(=O)Nc4cccc(F)c4)[nH]n3)ncnc2c1)CCOP(=O)(O)O [barasertib]
The assay is described as follows: log2 fold change, soluble protein after heating vs DMSO (PISA); higher = thermal stabilisation; K562 lysate, 10 uM; active = over 0.2 and 3.5 SD of the protein, either way, in both replicates (recomputed). An outline of the steps: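 A 30 min treatment with 10 μM compound was applied to crude K562 extract at 1 mg/mL protein in PBS pH 7.4 with 1 mM MgCl2. Heating for 3 min spanned 48°C-58°C, after which aliquots were pooled, adjusted to 0.5% NP-40 at 4°C and spun at 21,000xg for 90 min. TMTpro 16plex LC-MS/MS of the supernatant, with channel sums equalised, gave values recorded as log-two fold change in thermal stability against solvent controls, from duplicates.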
With MCMBP isoform 2 (UniProt Q9BTE3), the log2 fold change was -0.096 (inactive).

Turning to MAP4K5 (UniProt Q9Y4K4), the log2 fold change was 0.23 (inactive).

MACO1 (UniProt Q8N5G2): the log2 fold change was -0.063 (inactive).

Regarding LEPROT (UniProt O15243), the log2 fold change was 0.042 (inactive).

For KLHL12 isoform 2 (UniProt Q53G59), the log2 fold change is -0.413 (active).

As to LSS (UniProt P48449), the log2 fold change was 0.044 (inactive).

As to KIF4B (UniProt Q2VIQ3), the log2 fold change was -0.015 (inactive).

With MRPL27 (UniProt Q9P0M9), the log2 fold change is -0.01 (inactive).

Take MED25 isoform 3 (UniProt Q71SY5): the log2 fold change is 0.034 (inactive).

As for MAP7D3 (UniProt Q8IWC1), the log2 fold change is -0.031 (inactive).

For the target MITD1 (UniProt Q8WV92), the log2 fold change is 0.057 (inactive).

As to MED14 (UniProt O60244), the log2 fold change is 0.015 (inactive).

For LIMK2 isoform 3 (UniProt P53671), the log2 fold change is -0.062 (inactive).

In the case of LAMP1 (UniProt P11279), the log2 fold change is 0.001 (inactive).

For MAPK3 (UniProt P27361), the log2 fold change was -0.026 (inactive).

Regarding MRPL35 (UniProt Q9NZE8), the log2 fold change is 0.021 (inactive).

In the case of MAN2B2 (UniProt Q9Y2E5), the log2 fold change is -0.047 (inactive).

MAST2 (UniProt Q6P0Q8): the log2 fold change is 0.105 (inactive).

With MGST3 (UniProt O14880), the log2 fold change is -0.056 (inactive).

On to MAPK14 (UniProt Q16539), for which the log2 fold change is 0.021 (inactive).

In the case of LRRC7 (UniProt Q96NW7), the log2 fold change is 0.062 (inactive).

Take MIF4GD isoform 3 (UniProt A9UHW6): the log2 fold change is 0.051 (inactive).

In the case of MME (UniProt P08473), the log2 fold change is -0.084 (inactive).

Consider MAP4K2 (UniProt Q12851), for which the log2 fold change was 0.009 (inactive).

For the target LIMK1 (UniProt P53667), the log2 fold change was 0.007 (inactive).

As for MCUB (UniProt Q9NWR8), the log2 fold change is 0.156 (inactive).

For the target METTL21A (UniProt Q8WXB1), the log2 fold change was 0.062 (inactive).

For the target MINDY1 isoform 3 (UniProt Q8N5J2), the log2 fold change was -0.201 (inactive).

As for MAP4 isoform 5 (UniProt P27816), the log2 fold change is -0.038 (inactive).

With MAPKAPK3 (UniProt Q16644), the log2 fold change is 0.015 (inactive).

Turning to LPCAT1 (UniProt Q8NF37), the log2 fold change is 0.012 (inactive).

With MANEA (UniProt Q5SRI9), the log2 fold change was -0.071 (inactive).

As for MRPL30 isoform 2 (UniProt Q8TCC3), the log2 fold change is 0.002 (inactive).

For KRIT1 (UniProt O00522), the log2 fold change was -0.084 (inactive).

LTN1 isoform 3 (UniProt O94822): the log2 fold change was 0.034 (inactive).

As to MAPK8 isoform 3 (UniProt P45983), the log2 fold change is 0.007 (inactive).

MED10 (UniProt Q9BTT4): the log2 fold change was 0.08 (inactive).

Consider MAP3K4 (UniProt Q9Y6R4), for which the log2 fold change is 0.107 (inactive).

Regarding MAP4K4 isoform 6 (UniProt O95819), the log2 fold change is 0.06 (inactive).

For the origin of these results see the supplement of paper PMC10849652.
